The whole screen tested about 64,000 compounds, of which about 220 (0.34%) were called active. The entries come from a sample that favours actives as a whole. A number with no mark means an inactive call.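 Rule for the calls: active = inhibition above 50%; inactive = the rest.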
What follows are compounds tested against Heat shock protein HSP 90-alpha (Homo sapiens) (UniProt P07900) (assay: Hsp90 geldanamycin-site probe displacement – cell lysate, fluorescence polarization, NCI-N417 lysate, primary screen (AID 429;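 note: 0% = tracer plus lysate wells and 100% = tracer alone without lysate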)). Conditions: NCI-N417 lysate Hsp90, Cy3B-geldanamycin FP displacement; at 30 µM; hits give high values.

In order of rising inhibition:
1. CN(C)c1cc(N)c2ccccc2n1 (tested in a mixture with another compound)  -9.07%
2. O=c1nc2s/c(=C\c3ccco3)c(=O)n2nc1Cc1ccccc1  -6.3%
3. CCOC(=O)C1CCCN(Cc2nc(N)nc(Nc3ccc(C)cc3)n2)C1 (stereo unspecified)  -6.1%
4. CCOc1ccc(N(CC(=O)NCc2ccc(OC)cc2)S(=O)(=O)c2c(C)noc2C)cc1  -5.24%
5. O=C1[C@@H]2C(Cc3ccc(O)cc3)NC3(C(=O)Nc4ccc(F)cc43)[C@@H]2C(=O)N1c1ccc(F)cc1 (stereo partly specified)  -5.22%
6. CCC/C(O)=C1\C(=O)CC(C)(C)CC1=Nc1ccccc1OC  -4.54%
7. COc1ccccc1Oc1ccc(S(=O)(=O)Nc2cccnc2)cc1  -4.43%
8. O=C(NCc1cn2ccsc2n1)Nc1cccc(Cl)c1  -4.35%
9. C=CCn1c(N)c(S(=O)(=O)c2cccs2)c2nc3ccccc3nc21  -4.06%
10. CCCC(=O)N(CCc1ccccc1)Cc1nc2ccccc2c(=O)[nH]1  -3.96%
11. O=C(CCC(=O)OCC(F)(F)C(F)F)NCc1ccccc1  -3.91%
12. CCOC(=O)N1CCN(C(=O)c2nn(-c3ccc(C)cc3)c(=O)c3c2c2ccccc2n3C)CC1  -3.87%
13. COc1ccc(-c2nc(CS(=O)CC(=O)NCc3cccnc3)c(C)o2)cc1OC (stereo unspecified)  -3.8%
14. CN(C)CCOC(=O)C(c1ccccc1)C1(O)CCCC1 (stereo unspecified)  -3.68%
15. CCn1cc(C(=O)N2CC=C(c3ccccc3)CC2)c(=O)c2ccc(C)nc21  -3.28%
16. Cc1ccc(C)c(NC(=O)C2CC(=O)N(C(C)C)C2)c1 (stereo unspecified)  -3.18%
17. CC(C)Cn1c(N)c(C(=O)NCc2cccs2)c2nc3ccccc3nc21  -3.05%
18. Cc1[nH]c2ccccc2c1C(=O)CSCC(=O)O  -2.89%
19. COc1ccc(CNC2CCCCC2)cc1  -2.8%
20. Cc1cccc(Cn2c(N3CCN(c4ccccc4)CC3)nc3c2c(=O)n(C)c(=O)n3C)c1  -2.67%
21. CCN(CC)S(=O)(=O)c1cccc(C(=O)Nc2cc(C)nn2-c2nc(C)cc(C)n2)c1  -2.41%
22. O=c1cc(CSc2ccc(Cl)cc2)nc(N2CCOCC2)[nH]1  -2.37%
23. COc1cc(NCCCC#N)c2ncccc2c1  -2.3%
24. CC12CCC(C(=O)N(CCC#N)CCC#N)(CC1=O)C2(C)C (stereo unspecified)  -2.19%
25. CN(c1ccc(C(=O)NCCC2=CCCCC2)cc1)S(C)(=O)=O  -2.17%
26. CCc1ccc(N(CC)c2ncnc3nc[nH]c23)cc1  -2.13%
27. COc1ccc(-n2c(SCC(=O)NCc3cccs3)nnc2-c2ccoc2C)cc1  -1.94%
28. O=C(CC1CCCCC1)Nc1c2c(nn1-c1ccc(F)cc1)CS(=O)(=O)C2  -1.94%
29. Cn1c(=O)c2c(nc(SCC(=O)Nc3ccccc3N3CCCCC3)n2C)n(C)c1=O  -1.91%
30. CS(=O)(=O)NCc1ccc(C(=O)NCc2ccccc2)cc1  -1.87%
31. O=C(NCCCN1CCN(Cc2ccccc2)CC1)C1CCN(S(=O)(=O)N2CCCC2)CC1  -1.77%
32. COc1ccc(Cn2cccc(NC(=O)Nc3ccc(C#N)cc3)c2=O)cc1  -1.69%
33. O=C1C=C(NCCNc2c(F)c(F)c(CO)c(F)c2F)CCC1  -1.66%
34. COc1cccc(NC(=O)c2ccccc2SC)c1  -1.59%
35. CCNC(=O)CCc1nc(-c2ccc(C(C)(C)C)cc2)no1  -1.56%
36. O=C(O)c1cscn1  -1.54%
37. COC(=O)Cc1csc(Nc2c(C)n(C)n(-c3ccccc3)c2=O)n1  -1.47%
38. CC(c1cccnc1)N(CCN(C)C)C(=O)Nc1ccc(Cl)c(Cl)c1 (stereo unspecified)  -1.45%
39. O=C(CCN1C(=O)c2ccccc2C1=O)NCCN1CCOCC1  -1.37%
40. NC1CCN(O)C1=O (stereo unspecified)  -1.33%
41. CCOC(=O)CSc1nc2c(sc(=S)n2CCc2ccccc2)c(=O)n1Cc1ccco1  -1.25%
42. COc1ccc(C2CC(c3ccc(C)cc3)Nc3ncnn32)cc1 (stereo unspecified)  -1.24%
43. O=C(O)CCC(=O)N(Cc1ccco1)c1nc(-c2ccccc2)cs1  -1.19%
44. C#CCCCNc1cc(OC)cc2cccnc12  -1.17%
45. CC1CCN(Cc2nc3c(c(=O)n(C)c(=O)n3C)n2Cc2cccc3ccccc23)CC1  -1.11%
46. CC(C)C(c1nnnn1C1CCCC1)N1CCN(c2ccccc2F)CC1 (stereo unspecified)  -0.85%
47. CSCC[C@H](NC(=O)NCCc1ccc(F)cc1)C(=O)O  -0.8%
48. CCCCSc1nnc(-c2ccc(NC(=O)CC)cc2)n1C  -0.77%
49. CS(=O)(=O)N1CCCC(C(=O)N2CCOCC2)C1 (stereo unspecified)  -0.69%
50. CC(=O)c1ccc(-n2nnnc2SCC(=O)N2CCN(C(=O)c3ccco3)CC2)cc1  -0.68%
51. COC(=O)c1cc(S(=O)(=O)NC2CCN(Cc3ccccc3)CC2)cn1C  -0.68%
52. NC(=O)C1=CN(C2OC(COP(=O)(O)OP(=O)(O)OC[C@H]3O[C@@H](n4cnc5c(N)ncnc54)C(OP(=O)(O)O)[C@H]3O)C(O)C2O)C=CC1 (stereo partly specified)  -0.66%
53. CCN(CC)Cc1c(C(=O)OC)nnn1-c1nonc1N  -0.51%
54. COc1cc2c(cc1OC)C(c1ccncc1)CC(=O)N2 (stereo unspecified)  -0.47%
55. Cc1ccc(S(=O)(=O)N(C)CC(=O)NC2CCCC2)cc1  -0.25%
56. O=C(NCCN1CCOCC1)c1c(F)c(F)c(F)c(F)c1F  -0.16%
57. Cc1cc(C)nc(SCc2nnc(SCC(=O)OC3CCCCC3)o2)n1  -0.1%
58. Cn1cccc1C1(C(F)(F)F)NCCNC1=O (stereo unspecified)  -0.05%
59. CCC1(C)CC(=O)NC1=O (stereo unspecified)  0.1%
60. O=C(Nc1ccccc1-c1nnn(CC(=O)N2CCN(c3ccccc3)CC2)n1)c1cccs1  0.39%
61. Cc1ccc(C)c(NS(=O)(=O)c2cc(Br)cnc2N)c1  0.39%
62. COc1cc(NS(=O)(=O)c2cccc3nsnc23)c2ncccc2c1  0.42%
63. CSCCC(NS(=O)(=O)/C=C/c1ccccc1)C(=O)N1CCC(C)CC1 (stereo unspecified)  0.46%
64. COc1ccc(-c2nc(CS(=O)CC(=O)N3CCc4ccccc4C3)c(C)o2)cc1 (stereo unspecified)  0.64%
65. Cc1cc2c(cc1C)NC(c1ccccn1)C1=C(CC(C)(C)CC1=O)N2 (stereo unspecified)  0.74%
66. NC(=NC(=O)c1ccccc1)C1=C(O)CCC1=O  0.78%
67. O=C(O)C1CCCN(CCC=C(c2ccccc2)c2ccccc2)C1 (stereo unspecified)  0.96%
68. Cc1ccc(C2(c3ccc(C)cc3)NC(=O)N(Cc3c(C)noc3C)C2=O)cc1  1.01%
69. O=S1(=O)CCN2C(=N1)SC1=C2CCN(Cc2ccccc2)C1  1.02%
70. CCN(CC)S(=O)(=O)c1ccc(C(=O)Nc2cc(Br)cc3cccnc23)cc1  1.06%
71. Oc1ccc(Cl)cc1/C=N/c1nc2ccccc2[nH]1  1.09%
72. COc1cccc(Nc2ncccc2C(=O)O)c1  1.09%
73. C=C(C)c1cccc(C(C)(C)NC(=O)N2CCN(c3ncccn3)CC2)c1  1.26%
74. CC(C)n1c(NCc2c[nH]c3ccccc23)nc2ccccc21  1.28%
75. O=S1(=O)CC(NCc2ccccc2)C(Nc2ccc(Cl)cc2)C1 (stereo unspecified)  1.54%
76. CCCOC(=O)Cc1c(O)c2ccccc2[nH]c1=O  1.56%
77. COc1cc(C(=O)Nc2oc(-c3ccccc3)c(-c3ccccc3)c2C#N)cc(OC)c1OC  1.74%
78. C[C@H](NC(=O)NCCc1ccccc1)C(=O)O  1.74%
79. Cc1ccnc(N2C(=O)c3ccccc3C2Nc2ccc3c(c2)OCCO3)c1 (stereo unspecified)  1.75%
80. CCN(CC)C(=O)CSc1nnc(-c2ccc(S(=O)(=O)NCc3ccccc3Cl)cc2)o1  1.83%
81. COc1cc(OC)cc(-c2nc3nc(C)c(CCC(=O)NCc4ccco4)c(C)n3n2)c1  1.84%
82. Cc1ccc(C(c2sc3nc(C)nn3c2O)N2CCN(c3ccc(F)cc3)CC2)cc1 (stereo unspecified)  2.37%
83. O=C(CCOc1ccccc1)NCc1ccccc1  2.46%
84. NC(=O)Cn1c(=O)oc2ccccc21  2.54%
85. CSCCC(Nc1nc2ccccc2s1)C(=O)O (stereo unspecified)  2.67%
86. Cn1c(=O)[nH]c(=O)c2c1nc(Br)n2CCCCSc1nc2ccccc2o1  2.94%
87. CC(=O)c1c(C)c[nH]c1C  3.14%
88. COc1cc(N=C2C=CC(=O)C=C2)c2ncccc2c1  3.25%
89. CC[C@@H]1Cc2cc(O)ccc2C2=C1c1ccc(O)cc1C[C@H]2CC  14.4%

With C=CCn1c(N)c(C(=O)OCC(C)C)c2nc3ccccc3nc21 the inhibition was 65.5% (active).
For N#C/C(=C\c1ccc(O)c(O)c1)C(=O)NCc1ccccc1, the inhibition was 77.1% (active).
For COc1ccc(-c2nc(CS(=O)CC(=O)NCc3ccccn3)c(C)o2)cc1 (stereo unspecified), the inhibition was 71.4% (active).
In the case of COc1cc(NC(C)CCCNC(C)C)c2ncccc2c1 (stereo unspecified), the inhibition was 95.6% (active).
With CC(=O)Oc1cc2c(C(=O)NCCN3CCOCC3)c(C)oc2c2ccccc12 the inhibition was 91% (active).
For COc1cccc(NC(=O)C(C)Oc2ccccc2)c1 (stereo unspecified), the inhibition was 86.4% (active).
For CN(c1ccccc1)c1ccc(/C=c2\s/c(=C(/C#N)C(=O)C(C)(C)C)n(Cc3ccco3)c2=O)cc1, the inhibition was 50.6% (active).
